Assay outcomes: PubChem BioAssay, National Center for Advancing Translational Sciences (NCATS)
Rows were chosen to be rich in hits. Some 12% of all compounds tested hit in one or more screens of this group.
Shiga inhibitor: inhibitors of Shiga toxin in Vero cells; hit rate 9.2% among 290,000; inhibition, % at 38.7 µM; Vero cells, Shiga toxin protein synthesis inhibition reporter; in the data active = inhibition mostly above about 28%, no sharp cut-off; inactive = mostly below about 43%; also: 0% is about no effect
CHX counter: affects cycloheximide protein synthesis inhibition readout, counter-screen; cell reporter, cycloheximide protein synthesis inhibition counterscreen; max response, %; hit rate 12% among 300,000; in the data active = max response mostly above about 13%, no sharp cut-off; inactive = mostly below about 14%; also: read at 38.3 µM for the half of the compounds with a filed dose; 0% is about no effect
MARV entry inh: Marburg virus entry inhibition | Marburg virus pseudotyped entry inhibition, cell reporter | Potency, µM (doses to about 37.8 µM), for the others: at the top dose activity change, negative = inhibition, usual class: inhibitors | AID 540276 | hit rate 1.8% among 300,000; calls by dose curve; tested in HEK293 cells; also: potency is read from the fitted curve at half-maximal effect; % is scaled to controls: 0 for no effect and ±100 for the full control effect
Lassa entry inh: blocks Lassa virus binding to or entry into cells. Lassa virus pseudotype entry inhibition, cell reporter. Potency, µM (titrated, usually from 37.9 µM), for inactives: at the highest dose activity change, negative = inhibition, actives largely listed as inhibitors. hit rate 1.2% among 300,000; calls by dose curve; tested in HEK293 cells; also: potency is read from the fitted curve at half-maximal effect; % is scaled to controls: 0 for no effect and ±100 for the full control effect; nearly all actives have a fitted effect of over 50% in size
* marks the source's active call; other numbers are inactive results; i = inactive; ? = inconclusive; nt = no result given; [ ] = another dose, or the depositor's remark.

SMILES	Shiga inhibitor	CHX counter	MARV entry inh	Lassa entry inh
O=C(CCN1CCCCC1)c1ccc2c(c1)OCCO2	2	14	-13%	9%
CCOc1ccc(C(=O)N2CCN(c3ccccc3)CC2)cc1OCC	0	-5	-1%	0%
CCC(=O)NCCc1nc2cc(NC(=O)c3ccccc3Cl)ccc2n1C	62*	32*	?	-26%[46.1 µM]
COc1ccccc1N1CCN(S(=O)(=O)c2c(C)sc3ncn(CC(=O)Nc4ccc(C)cc4Br)c(=O)c23)CC1	nt	nt	-10%[46.1 µM]	10%[46.1 µM]
CCC(C(=O)OC)n1cnc2c(nnn2-c2cccc(OC)c2)c1=O (centres undefined)	38	16*	nt	nt
COc1ccccc1NNC(=O)c1cc(C(C)(C)C)nn1Cc1ccccc1	61*	30*	?	?
Cc1cccc(NC(=O)CNC(=O)c2ccco2)n1	nt	nt	7%	28%
Fc1ccccc1N=C1NN=C(c2ccccc2)CS1	138*	53*	11µM*	?
CC(=O)c1cccc(OCCCOc2cccc3cccnc23)c1	20	19*	?	-10%
CCOC(=O)C1CCCN(C(=O)C(=O)c2cn(CC(=O)N3CCOCC3)c3ccccc23)C1 (centres undefined)	-10	-1	0%	3%
O=S(=O)(c1ccc(NC(=S)NN=C2CCCCC2)cc1)N1CCOCC1	14	-1	10%[46.1 µM]	-11%
COc1ccc(CNCCC(c2ccc(OC(C)C)cc2)C(C)C)cc1OC (centres undefined)	-11	-3	?	21µM*
COc1ccc(N2CCN(c3nc4ccc(C)cn4c(=O)c3C=O)CC2)cc1	33	3	nt	nt
O=C(Nc1ccccc1F)n1ncc2cc(Cl)ccc21	26	12*	nt	nt
CC(C)CC(C(=O)NC(C)(C)C)N(Cc1cccs1)C(=O)c1snc(C(N)=O)c1N (centres undefined)	47*	49*	nt	nt
Cc1ccc(C)c(Nc2nnc(-c3ccc(C)c(S(=O)(=O)NCC4CCCO4)c3)c3ccccc23)c1 (centres undefined)	nt	nt	?	-16%[46.1 µM]
O=C(NC(=S)NCCN1CCOCC1)c1ccc(F)cc1	44*	-2	?	12%
Cc1cccc(NC(=O)CN(C)S(=O)(=O)c2ccc3c(c2)c(=O)n(C)c(=O)n3C)c1	nt	nt	8%[46.1 µM]	-5%[46.1 µM]
CCn1c(/C=C/N(C)c2ccccc2)[n+](CC)c2ccc(Cl)cc21	-2	-1	?	8.2µM*
O=Cc1c(N2CCN(c3ccccc3)CC2)nc2ccccn2c1=O	54*	31*	nt	nt
COc1ccc(-c2nc(CS(=O)(=O)CC(=O)NCCCN3CCOCC3)c(C)o2)cc1	7	3	1%[46.1 µM]	2%[46.1 µM]
Cc1nnc(SCC(=O)Nc2ccc(N3CCN(S(C)(=O)=O)CC3)cc2)o1	5	-8	?	6%[46.1 µM]
CC(C)C(=O)N1CCN(c2nc(-c3ccc(Cl)cc3)cs2)CC1	32	-2	nt	nt
Cc1ccnc(NCn2nnc3ccccc32)c1	-17	-1	18%	4%
COc1ccc(CNS(=O)(=O)c2cnc(N)nc2)c(OC)c1	nt	nt	nt	-6%[46.1 µM]
SMILES	Shiga inhibitor	CHX counter	MARV entry inh	Lassa entry inh
CN(C(=O)CSc1nnc(-c2ccccc2)c(-c2ccccc2)n1)C1CCS(=O)(=O)C1 (centres undefined)	-2	-1	16%	-4%
CCCC(=O)Nc1nc(C)c(C(C)=O)s1	6	5	?	2%[46.1 µM]
O=C(O)c1ccc(N/N=C/c2ccc(C(F)(F)F)cc2)cc1	24	23	1.6µM*	1.3µM*
O=C(/C=C/c1ccccc1Cl)NNC(=O)c1cccs1	46	32*	22%	13%
O=C(Nc1cc(C(=O)N2CCCC2)ccc1N1CCCC1)c1ccccc1F	-10	-8	-26%	-20%
Cc1cccc(CNCCc2c[nH]c3ccccc23)c1	-16	-6	10µM*	?
CCCCN(C(=O)C1=CC=CN2CCS(=O)(=O)N=C12)c1ccccc1	nt	nt	8%	-10%
COc1cc(CNCc2cccnc2)ccc1OCc1ccccc1	76*	36*	6%	?
COc1cccc2c1C(CO)N1C(C#N)C3CC(C(=O)O)C(C1C2)N3C (centres undefined)	11	-3	nt	nt
COc1ccc(S(=O)(=O)c2c(Nc3ccc(C)cc3)sc(C(=O)c3ccc4c(c3)OCO4)c2N)cc1	nt	nt	nt	-1%[46.1 µM]
COc1cc(CNCC(O)c2ccccc2)ccc1OCc1ccc(Cl)nc1 (centres undefined)	30	17*	?	7%
CCCCOC(=O)c1ccc(NC(=O)C2CCCO2)cc1 (centres undefined)	67*	36*	?	14%
CC(C)(C)CC(=O)O/N=C(\N)c1ccccn1	30	40*	?	?
O=C(NCCc1c[nH]c2ccccc12)Nc1ccccc1C(F)(F)F	nt	nt	1%[46.1 µM]	?
O=c1[nH]cnc2cc(-c3ccccc3)sc12	118*	48*	-12%	7%
CC(=O)c1ccc(N2CCN(S(=O)(=O)c3c(C)[nH]c(C)c3C(=O)N3CCCCC3)CC2)cc1	17	19*	12%[46.1 µM]	9%[46.1 µM]
O=C(O)c1nn(CCSc2ccccc2F)c(=O)c2ccccc12	52	23*	nt	nt
O=C(COc1ccccc1)N(Cc1nnc(-c2ccccc2Cl)o1)C1CC1	nt	nt	2%	16%[46.1 µM]
CCCCCn1c(=N)c(S(=O)(=O)c2ccc(C)cc2)cc2c(=O)n3cc(C)ccc3nc21	nt	nt	6%[46.1 µM]	-2%[46.1 µM]
O=C(Nc1ccccc1)N(CCN1CCOCC1)Cc1ccccc1F	-3	15*	8%	?
CCOC(=O)N1CCC(Nc2nc3ccccc3nc2NS(=O)(=O)c2ccc(Cl)cc2)CC1	96*	30*	?	6%
O=C(Nc1ccc(Cl)cc1)N1CCN(c2ncccn2)CC1	46	20*	-12%[46.1 µM]	?
CC(=O)c1sc(N/N=C2\CC3CC2C(C)C3(C)C)nc1C (centres undefined)	48*	34*	?	0%[46.1 µM]
O=C(COC(=O)c1ccc2c(c1)C(=O)N(Cc1ccncc1)C2=O)Nc1cccc2ccccc12	-5	1	?	29%
CC(=O)c1cccc(NC(=O)C(=O)Nc2cccc3ccccc23)c1	32*	22*	?	-28%
SMILES	Shiga inhibitor	CHX counter	MARV entry inh	Lassa entry inh
COc1ccc(Cn2c(=O)[nH]c3cc(C(=O)N4CCN(c5ccc(C(C)=O)cc5)CC4)ccc3c2=O)cc1	-8	-1	0%[46.1 µM]	1%[46.1 µM]
CCOC(=O)c1ccccc1NC(=O)CSc1nnc(COc2ccccc2C)n1C	-8	2	?	25%
COC(=O)C1(C)Nc2ccccc2C(=O)N1c1ccccc1OC (centres undefined)	-8	-2	6%	9%
CCN(CC)c1ccc(/C=C2/C(=O)c3ccc(C(=O)O)cc3C2=O)cc1	68*	77*	?	?
COc1cc(OC)cc(C(=O)NC(=S)N2C[C@H]3C[C@H](C2)c2cccc(=O)n2C3)c1	3	-3	nt	nt
CSc1nc(-c2ccc(Cl)cc2)nn1S(=O)(=O)c1ccccc1	34	10	?	5%
COC(=O)C1C(=O)c2c([nH]c(C(=O)OC3CCCCC3)c2C)CC1C (centres undefined)	42*	31*	?	23%
Cc1ccc2[nH]c(=O)c(-c3nc4cc(C)ccn4c3NCc3ccco3)cc2c1	23	24*	-9%	5%
Cc1nc2ccc(NC(=O)N(C(C)C)C(C)C)cc2s1	53*	35*	2%	?
Cc1cc(/C=C2\C(=O)NC(=S)N(C)C2=O)c(C)n1C1CCCCC1	21	13*	?	15%
O=C(Nc1cc(F)c(Br)cc1F)c1ccc(Cl)cc1	111*	34*	-20%[46.1 µM]	?
CCOC(=O)CNC(=O)/C=C/c1ccc2c(c1)OCO2	29	18*	-13%[46.1 µM]	?
Cc1occc1C(=O)Nc1cccc2ccccc12	67*	56*	?	-25%
